Measurements taken from PubChem BioAssay AID651747 (Johns Hopkins Ion Channel Center, 2012).
Screen size: about 2,400 compounds; about 950 (40%) were called active.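 The calls were made as follows: active = thallium flux ratio, averaged over three wells, more than 5 SD below the buffer control mean; inactive = the rest.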 A selection follows.

Experiment: thallium flux inhibition in non-induced cells, primary screen, counter-screen for KCNK3 inhibitor project, cell-based, non-induced KCNK3 line, FluxOR thallium, triplicate (AID 651747);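 also: host cells are CHO cells without KCNK3 induction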;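 as to thallium flux ratio (lower = more inhibition): ratio is peak minus trough fluorescence over baseline then normalized to buffer controls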
Details: non-induced KCNK3 parental cells, at 10 µM; hits give low values

Row | SMILES | thallium flux ratio (lower = more inhibition)
1 | C=CCSc1nsc(NC(=O)Nc2cccc(C(C)=O)c2)n1 | inactive
2 | CC(Sc1nc2ccccc2c(=O)n1Cc1ccco1)C(=O)c1ccccc1 (stereo not given) | inactive
3 | O=C(CSc1nc(Nc2ccccc2)nc(N2CCOCC2)n1)Nc1cc(Cl)ccc1O | 0.137 (active)
4 | Cc1nc(N2CCN(c3ccccn3)CC2)c2c(C)c(C(=O)Nc3ccc(F)cc3)sc2n1 | inactive
5 | CCn1ncc(Br)c1C(=O)Nc1cc(C)ccc1F | inactive
6 | O=C(Nc1ccccc1)O/N=C1\CCCCC1c1ccc([N+](=O)[O-])cc1[N+](=O)[O-] (stereo not given) | inactive
7 | C=CCc1cc(S(=O)(=O)c2ccc(O)c(CC=C)c2)ccc1O | 0.155 (active)
8 | FC(F)(F)c1cccc(NC(=S)Nc2cccc(Cl)c2)c1 | 0.128 (active)
9 | Cc1cc(C)c(C#N)c(SCc2ccc3c(c2)OCO3)n1 | 0.115 (active)
10 | Cc1c(C(=O)N2CCCc3ccccc32)sc2nc(-c3ccccc3)cn12 | inactive
11 | O=C(CC1NCCc2ccccc21)Nc1cccc(Cl)c1 (stereo not given) | inactive
12 | CC(=O)N1CCCc2cc(S(=O)(=O)N3CCCC(C(=O)N4CCN(c5cccc(Cl)c5)CC4)C3)ccc21 (stereo not given) | inactive
13 | CSc1nccc(NC(=O)c2ccc(C(C)(C)C)cc2)n1 | inactive
14 | O=C(N/N=C/c1cccc(OCc2ccccc2)c1)c1ccc(Br)o1 | inactive
15 | O=C(Nc1cccc(Cl)c1)Nc1ccccc1NS(=O)(=O)c1cccs1 | 0.131 (active)
16 | COC(=O)c1ccc(COC(=O)C2CCN(S(=O)(=O)c3c(Cl)cccc3Cl)CC2)o1 | inactive
17 | CSCc1cc(N(C)C)nc(SCc2ccc(Cl)cc2Cl)n1 | 0.15 (active)
18 | COc1cccc(C(=O)NCCSc2ccc(Br)cc2)c1 | inactive
19 | COc1cccc(CNc2nc(C(F)(F)F)nc3ccccc23)c1 | 0.111 (active)
20 | Cc1ccc(NC(=S)N2CCCC(c3ccccc3)=N2)cc1 | inactive
21 | COC(=O)c1cc(NC2c3ccccc3C(=O)N2c2ccc(Cl)cn2)cc(C(=O)OC)c1 (stereo not given) | inactive
22 | N/C(Cc1ccc([N+](=O)[O-])cc1)=N\OC(=O)COc1ccc2ccccc2c1 | inactive

Row | SMILES | thallium flux ratio (lower = more inhibition)
23 | Cc1cccc(-c2nc3ccc(C(=O)NCCN4CCN(C)CC4)cc3nc2-c2cccc(C)c2)c1 | 0.106 (active)
24 | COc1cccc(/C=N/Nc2cc(C)nc(-c3ccccc3O)n2)c1O | 0.109 (active)
25 | Cc1cccc2cc(CN(Cc3nnnn3Cc3ccccc3)C3CCCC3)c(=O)[nH]c12 | 0.139 (active)
26 | O=C(Nn1c(SCc2ccc([N+](=O)[O-])cc2)nc2ccccc2c1=O)c1ccc(F)cc1 | 0.136 (active)
27 | FC(F)(F)c1cc(-c2ccco2)nc(NCc2ccc(Cl)cc2)n1 | 0.148 (active)
28 | N#Cc1ccc(S(=O)(=O)NCC(=O)OCC(=O)NCCc2ccccc2)cc1 | inactive
29 | COc1ccc(CC(=O)Nc2nc(-c3ccc(F)c(F)c3)cs2)cc1OC | 0.102 (active)
30 | CC(=O)N(C1=C(Cl)C(=O)c2ccccc2C1=O)c1ccc(C(=O)O)cc1 | 0.11 (active)
31 | COc1ccc2c(c1)C(c1cccs1)=NNC(c1cccnc1)=N2 | inactive
32 | CCc1nc(SCC(=O)NNC(=O)c2ccc(C)cc2)c2ccccc2n1 | inactive
33 | Cc1ccc(NC(=O)COC(=O)CNC(=O)c2ccc(Cl)cc2Cl)cc1S(=O)(=O)N1CCOCC1 | inactive
34 | Cc1nonc1C1CCCN1C(=O)c1cc(COc2cccc(C(F)(F)F)c2)on1 (stereo not given) | inactive
35 | CC(Oc1cccc(NC(=O)c2cccs2)c1)C(=O)c1ccccc1 (stereo not given) | inactive
36 | O=C(NCCc1ccccc1)c1ccc2c(c1)N(Cc1ccccc1)CCS2 | 0.16 (active)
37 | Cc1cccc(C)c1N1CCN(S(=O)(=O)N2CCCCC2)CC1 | 0.156 (active)
38 | CCOc1ccc(C2c3[nH]c4ccccc4c3CCN2Cc2cccn2-c2ncccn2)cc1 (stereo not given) | inactive
39 | COc1ccc(Nc2ncnc3sc(-c4ccccc4)cc23)c(OC)c1 | 0.124 (active)
40 | Cc1cccc(C(=O)Nc2ccccc2N2CCN(c3ccc(F)cc3)CC2)c1 | 0.151 (active)
41 | O=C(Nc1cccc(S(=O)(=O)Nc2ccc(Cl)cc2)c1)c1ccc2c(c1)OCCO2 | 0.136 (active)
42 | COc1cccc(CN(C)CC(O)COC(c2ccccc2)c2ccccc2C)c1 (stereo not given) | 0.146 (active)
43 | O=C(Nc1ccccc1N1CCCC1)c1ccc2ccccc2c1 | 0.131 (active)
44 | S=C(Nc1cccc(Br)c1)N1CCn2cccc2C1c1cccnc1 (stereo not given) | inactive

Row | SMILES | thallium flux ratio (lower = more inhibition)
45 | CSc1cccc(NC(=S)N(C(C)C)C(C)c2ccccn2)c1 (stereo not given) | inactive
46 | O=C(Cn1cc(C(=O)c2cccs2)c2ccccc21)NCc1cccs1 | inactive
47 | N#Cc1nc(Cc2cccc3ccccc23)oc1NCc1ccc2c(c1)OCO2 | 0.152 (active)
48 | CC(NCc1cccs1)C(=O)Nc1cc(Cl)cc(Cl)c1 (stereo not given) | inactive
49 | CCCCCCCCCCOC(=O)Cn1c(COc2cccc(OC)c2)[n+](C)c2ccccc21 | inactive
50 | COc1ccc(CN(C)C(=O)c2cc(-c3ccc(C)cc3C)nc3ccccc23)c(OC)c1OC | 0.111 (active)
51 | CCCCCCCCCCCCN1C(=O)CSC1c1cccnc1 (stereo not given) | 0.148 (active)
52 | CC(C)c1ccccc1OCC(O)CN(CC(O)COc1cccc2ccccc12)C(C)C (stereo not given) | inactive
53 | COc1ccc(C(C)=O)cc1COc1ccc(Cl)c(C)c1 | 0.158 (active)
54 | COc1ccc([N+](=O)[O-])cc1-c1nc2ccccc2nc1-c1ccccc1 | 0.129 (active)
55 | N#Cc1cccc(NC(=O)COC(=O)c2ccccc2C(=O)c2ccc(Cl)c([N+](=O)[O-])c2)c1 | 0.153 (active)
56 | C=CCSc1nnc(N2C(=O)C(O)=C(C(=O)c3ccco3)C2c2ccc(F)cc2)s1 (stereo not given) | 0.101 (active)
57 | Cc1ccc(S(=O)(=O)NCc2cn3ccsc3n2)c(C)c1 | inactive
58 | Cc1ccc(NC(=O)c2cc([N+](=O)[O-])ccc2Cl)c(O)c1 | inactive
59 | C=CCN(C(=O)c1cc(C)cc(C)c1)C1(C(=O)Nc2ccccc2)CCN(C(C)C)CC1 | inactive
60 | Cc1cc(C)c(S(=O)(=O)c2ccccc2)c(OC(=O)c2c(F)cccc2Cl)n1 | inactive
61 | CCCc1cc(C(=O)N2CCCC(CO)(CCCc3ccccc3)C2)n(C)n1 (stereo not given) | 0.152 (active)
62 | CC(C(=O)NCC1CCCCC1)N(C)Cc1cccc(Cl)c1 (stereo not given) | inactive
63 | COc1ccc(S(=O)(=O)NCCCCOc2ccc(Cl)cc2)cc1 | 0.135 (active)
64 | COCCNc1cc(-c2ccccc2)nc2cc(-c3cccc(F)c3)nn12 | 0.13 (active)
65 | Cc1cccc(N(Cc2ccccc2)C(=O)c2ccccc2F)c1 | inactive
